Compound activity as filed in PubChem.
This is a sample that favours compounds with a hit; in the whole collection about 19% have one here.
HT1080NT lethal = kills 2HG-producing HT-1080-NT fibrosarcoma cells. HT-1080-NT fibrosarcoma viability, CellTiter-Glo ATP luminescence, 48 h. Potency, µM (highest dose often 46.1 µM), for the others: at the highest dose activity, negative = less viability, usual class: cytotoxic. 360,000 compounds, 1.6% hits;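 also: NT is the 2HG producing partner of a matched IDH1 knockdown line; potency is read from the fitted curve at half-maximal effect; 0% = DMSO-treated cells and -100% = media-only wells without cells; nearly all actives have a fitted effect of over 55% in size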
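Viability of the 2HG-overproducing fibrosarcoma line after 48 hours of compound exposure at 37 degrees C was determined by luminescence with CellTiter-Glo, and concentration-effect curves were then fitted and categorized.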
uPA generation = inhibitors of cell surface uPA generation; cell surface uPA generation assay, qHTS; Potency, µM (highest dose often 38.3 µM), inactives show top-dose activity change, negative = inhibition, actives largely listed as inhibitors; 330,000 compounds, 0.31% hits; AID 540303; active = well fitted inhibition curve with a large enough effect; inconclusive = small, poorly fitted or top-dose-only effect; inactive = no such curve, though single readings can be large or run the other way; tested in mouse RAW 264.7 cells; also: potency is read from the fitted curve at half-maximal effect; nearly all actives have a fitted effect of over 55% in size
DT40 TDP1 no CPT = qHTS for Inhibitors of human tyrosyl-DNA phosphodiesterase 1 (TDP1): qHTS in cells in absence of CPT; DT40 Tdp1-/- hTDP1 cells, no CPT, ATP luminescence, 48 h; Potency, µM (series often up to 46.2 µM), without a hit: at the top dose activity change, negative = growth inhibition, most hits filed as inhibitors; 420,000 compounds, 15% hits; also: potency is read from the fitted curve at half-maximal effect; nearly all actives have a fitted effect of over 55% in size
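Readout: luminescence from CellTiter-Glo after 30 min in the dark at RT. Cells: DT40 Tdp1-/- with stable hTDP1, 400/well. Exposure: compounds alone, ≥48 hr, 37 °C.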
IL-1B inflam inh = blocks inflammasome-driven IL-1 beta release; activity change, % at 57.5 µM; 360,000 compounds, 4.7% hits; THP-1 LPS/ATP IL-1B secretion, AlphaLISA, 16 h; stronger effect = lower value; in the data active = activity change below about -50%; inconclusive = mostly about -30% to -49%
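THP-1 cells pretreated 1 hr with compounds (up to 57.5 uM final), then stimulated with LPS (250 ng/mL final) plus ATP (1.25 mM final); secreted IL-1B measured by AlphaLISA after 16 hr, decreased signal indicating inhibition.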
HT1080 IDH1KD tx = kills HT-1080 cells with IDH1 knockdown; HT-1080 IDH1 knockdown viability, ATP luminescence, 48 h; Potency, µM (series often up to 46.1 µM), inactives show at the highest dose activity, negative = toxicity, most hits filed as cytotoxic; 360,000 compounds, 2% hits;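 also: potency is read from the fitted curve at half-maximal effect; 0% = DMSO wells and -100% = cell-free medium wells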
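CellTiter-Glo luminescence after 48 h compound exposure at 37 degrees C of IDH1-knockdown HT-1080 cells in 5% FBS RPMI. %Activity scaled between DMSO wells and cell-free media wells, with curves fitted and assigned curve classes.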
TDP1 cell CPT = DT40-hTDP1 cell growth loss with CPT; chicken DT40 Tdp1-/-;hTDP1 cells + 20 nM CPT, ATP luminescence, 48 h; Potency, µM (titrated, usually from 46.2 µM), for the others: at the top dose activity change, negative = growth inhibition, actives largely listed as inhibitors; AID 686979; 420,000 compounds, 12% hits; also: potency is read from the fitted curve at half-maximal effect; nearly all actives have a fitted effect of over 55% in size
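Chicken DT40 Tdp1-/- cells stably complemented with human TDP1 were seeded at 400 cells/well in medium containing 20 nM camptothecin, exposed to pin-transferred compounds, and grown at 37 °C for at least 48 hr. Viability was read as ATP luminescence.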
The depositor's hits bear a star; ? = inconclusive; · = no result given. Unless noted, calls follow the shape of the dose curve; as a rule, active = well fitted curve in the direction sought with a large enough effect; inconclusive = small, poorly fitted or top-dose-only effect, or another doubt; inactive = no such curve, though single readings can be large; an effect the other way counts as inactive or inconclusive. Unless noted, % is scaled to controls: 0 for no effect and ±100 for the full control effect.

SMILES	HT1080NT lethal	uPA generation	DT40 TDP1 no CPT	IL-1B inflam inh	HT1080 IDH1KD tx	TDP1 cell CPT
COc1ccc(CCN2C(=O)C(Oc3ccccc3C)C2c2ccc3c(c2)OCO3)cc1OC (stereo not drawn)	-13%	-10%	16µM*	?	-17%	13µM*
COc1ccc(S(=O)(=O)N2CCCCCC2)cc1C(=O)N(C)CC(=O)Nc1c(Cl)cccc1Cl	2%	-3%	?	-9	-1%	?
Cc1cc(C)n(-c2ccc(C(=O)Nc3ccc(S(=O)(=O)N(C)C)cc3)cc2)n1	-19%	1%	23µM*	3	-13%	?
Cc1ccc(S(=O)(=O)N(C)C)cc1NC(=O)COC(=O)c1ccc(Cl)cc1	0%	3%	-8%	11	0%	-7%
CCOc1ccc2[nH]c(=O)c(CN(CCO)C(=O)c3ccc(Br)cc3)cc2c1	-24%	-3%	-27%	-7	-14%	?
COP(=O)(OC)OC(C(=O)c1ccccc1)c1ccccc1 (stereo not drawn)	-5%	·	19%	15	3%	12%
Cc1ccc(C2(C)NC(=O)N(CC(=O)Nc3ccc(Cl)c(S(=O)(=O)N4CCCCC4)c3)C2=O)cc1 (stereo not drawn)	-9%	-9%	18µM*	-14	-8%	?
COc1cc(C(=O)NCC(=O)N2CCN(S(=O)(=O)c3ccccc3C(F)(F)F)CC2)cc(OC)c1OC	-16%	?	?	1	-9%	?
COC(=O)Cc1c[nH]c2cccc(OCC(O)CN(Cc3ccccc3)C(C)C)c12 (stereo not drawn)	-9%	7%	?	-18	-21%	?
COc1ccc(-c2nc(C#N)c(NC(C)C)o2)cc1	-1%	-5%	-10%	-50*	-3%	-19%
COc1ccc(Oc2c(Cl)cnn(-c3ccc(Cl)c(Cl)c3)c2=O)cc1	18µM*	-10%	?	-113*	?	?
CC(NCC(O)COc1ccc(Br)cc1)c1ccccc1 (stereo not drawn)	?	-3%	?	?	?	?
c1ccc(-c2ccccc2-c2nc(-c3ccncc3)no2)cc1	0%	8%	-28%	-29	-22%	-15%
CC(C)N1CCN(C(=O)c2ccc([N+](=O)[O-])cc2)CC1	9%	11%	1%	-2	7%	5%
Cc1ccc2nc(-c3ccc(C)o3)c(Nc3ccc(Cl)cc3)n2c1	25%	·	?	·	4%	?
CCOC(=O)c1sc(-c2ccc(OC)cc2)cc1NC(C)=O	0%	7%	?	2	7%	-1%
CCOc1ccc(NS(=O)(=O)c2ccc(C(=O)N3CCCC(C)C3)cc2)cc1 (stereo not drawn)	-21%	-12%	16µM*	50	-24%	16µM*
O=C(c1ccccn1)N(Cc1ccco1)C1(C(=O)Nc2ccc(Br)cc2)CCCCC1	-13%	·	23µM*	-2	-23%	16µM*
CCc1nc2ccccc2c(C(=O)OCC(=O)Nc2ccc(S(=O)(=O)N3CCOCC3)cc2)c1C	?	-8%	?	-1	?	14µM*
Cc1cccc(N(C)C(=O)C2CCC(CNS(=O)(=O)c3cccc4nsnc34)CC2)c1 (stereo not drawn)	·	·	-29%	·	·	?
CN(C)c1nc(N)c([N+](=O)[O-])c(NCCO)n1	10%	-2%	10%	15	9%	3%
